From PMC7862700, “An all-to-all approach to the identification of sequence-specific readers for epigenetic DNA modifications on cytosine”

Columns and labels:
Assay in all cases: DAPPL (digital affinity profiling via proximity ligation, sequencing); 10 mM Tris-HCl pH 7.5, 50 mM NaCl, 1 mM DTT, 4% glycerol, room temperature, 30 min; GST-TFs on glutathione beads, 16-mer random dsDNA library, 0.1% formaldehyde crosslink after washing; high values mean tight binding
[1] = biological target: T1, FEV (Homo sapiens, UniProt Q99581 1-238); settings: protein: recombinant; tags: N-terminal GST; dsDNA, one strand shown
T1 sequence: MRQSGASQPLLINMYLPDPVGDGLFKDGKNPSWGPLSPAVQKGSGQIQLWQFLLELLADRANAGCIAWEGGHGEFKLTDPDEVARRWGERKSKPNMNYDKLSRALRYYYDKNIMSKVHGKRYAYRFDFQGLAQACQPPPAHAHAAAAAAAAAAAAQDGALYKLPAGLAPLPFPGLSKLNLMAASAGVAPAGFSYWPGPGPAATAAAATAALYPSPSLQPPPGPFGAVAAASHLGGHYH
Outline: (§1)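 Beads coated with glutathione captured GST-fused human transcription factors that had been expressed in yeast, and the factors were then given DNA barcodes and pooled with a tag-only sample. The pools were incubated with 200 nmole of a random double-stranded 16-mer DNA library in Tris/NaCl/DTT/glycerol buffer for 30 min at room temperature, washed, crosslinked with 0.1% formaldehyde and proximity-ligated with BsaI/T4 ligase at 37 °C for 1 h. PCR amplification and Illumina NextSeq500 sequencing came last. Binding signal is each hexamer's read frequency for a factor divided by its frequency for the tag-only sample.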

[2] = biological target: ETV5 (Homo sapiens, UniProt P41161 1-510); settings: protein: recombinant; tags: N-terminal GST; dsDNA, one strand shown
ETV5, sequence (P41161 whole entry): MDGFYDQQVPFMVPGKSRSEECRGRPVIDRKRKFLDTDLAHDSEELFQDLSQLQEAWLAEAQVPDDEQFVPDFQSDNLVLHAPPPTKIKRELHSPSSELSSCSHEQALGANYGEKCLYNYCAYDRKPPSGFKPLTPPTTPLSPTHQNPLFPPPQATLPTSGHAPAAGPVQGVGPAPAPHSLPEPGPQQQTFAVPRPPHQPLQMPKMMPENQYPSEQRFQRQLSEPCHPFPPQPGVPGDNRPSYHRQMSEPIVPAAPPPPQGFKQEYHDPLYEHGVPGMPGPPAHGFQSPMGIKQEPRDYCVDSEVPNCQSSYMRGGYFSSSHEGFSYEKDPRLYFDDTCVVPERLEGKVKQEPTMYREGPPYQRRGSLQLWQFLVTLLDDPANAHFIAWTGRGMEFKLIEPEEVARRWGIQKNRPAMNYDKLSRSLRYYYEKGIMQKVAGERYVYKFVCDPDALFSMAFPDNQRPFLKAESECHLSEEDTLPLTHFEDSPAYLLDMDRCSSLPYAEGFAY
Outline: as §1

[3] = biological target: HSF1 (Homo sapiens, UniProt Q00613 1-529); settings: protein: recombinant; tags: N-terminal GST; chain copies: 3; dsDNA, one strand shown
HSF1, sequence (Q00613 whole entry): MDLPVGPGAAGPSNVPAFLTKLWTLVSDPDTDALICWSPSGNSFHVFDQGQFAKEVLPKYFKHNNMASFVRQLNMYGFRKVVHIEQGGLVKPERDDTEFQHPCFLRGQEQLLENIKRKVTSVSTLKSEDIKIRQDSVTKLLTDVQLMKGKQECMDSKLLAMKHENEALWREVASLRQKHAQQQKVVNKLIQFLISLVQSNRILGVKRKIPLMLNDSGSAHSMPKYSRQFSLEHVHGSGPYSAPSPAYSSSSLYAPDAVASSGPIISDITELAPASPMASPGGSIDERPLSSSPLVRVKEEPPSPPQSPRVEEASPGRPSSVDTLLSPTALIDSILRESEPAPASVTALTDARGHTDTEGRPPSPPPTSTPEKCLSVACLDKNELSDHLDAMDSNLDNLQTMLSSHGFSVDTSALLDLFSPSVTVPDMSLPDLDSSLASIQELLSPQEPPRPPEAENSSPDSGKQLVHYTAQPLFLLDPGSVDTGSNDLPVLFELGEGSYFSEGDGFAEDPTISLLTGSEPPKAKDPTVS
Outline: as §1

[4] = biological target: T2, SPIC (Homo sapiens, UniProt Q8N5J4 1-248); settings: protein: recombinant; tags: N-terminal GST; dsDNA, one strand shown
T2 sequence: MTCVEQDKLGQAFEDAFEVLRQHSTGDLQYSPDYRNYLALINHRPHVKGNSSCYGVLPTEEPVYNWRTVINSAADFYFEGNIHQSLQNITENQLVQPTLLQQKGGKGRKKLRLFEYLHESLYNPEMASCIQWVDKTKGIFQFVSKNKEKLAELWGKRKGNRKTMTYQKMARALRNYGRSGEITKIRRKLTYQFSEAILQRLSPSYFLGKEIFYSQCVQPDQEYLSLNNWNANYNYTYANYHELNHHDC
Outline: as §1

[5] = biological target: ELF4 (Homo sapiens, UniProt Q99607 1-663); settings: protein: recombinant; tags: N-terminal GST; dsDNA, one strand shown
ELF4, sequence (Q99607 whole entry): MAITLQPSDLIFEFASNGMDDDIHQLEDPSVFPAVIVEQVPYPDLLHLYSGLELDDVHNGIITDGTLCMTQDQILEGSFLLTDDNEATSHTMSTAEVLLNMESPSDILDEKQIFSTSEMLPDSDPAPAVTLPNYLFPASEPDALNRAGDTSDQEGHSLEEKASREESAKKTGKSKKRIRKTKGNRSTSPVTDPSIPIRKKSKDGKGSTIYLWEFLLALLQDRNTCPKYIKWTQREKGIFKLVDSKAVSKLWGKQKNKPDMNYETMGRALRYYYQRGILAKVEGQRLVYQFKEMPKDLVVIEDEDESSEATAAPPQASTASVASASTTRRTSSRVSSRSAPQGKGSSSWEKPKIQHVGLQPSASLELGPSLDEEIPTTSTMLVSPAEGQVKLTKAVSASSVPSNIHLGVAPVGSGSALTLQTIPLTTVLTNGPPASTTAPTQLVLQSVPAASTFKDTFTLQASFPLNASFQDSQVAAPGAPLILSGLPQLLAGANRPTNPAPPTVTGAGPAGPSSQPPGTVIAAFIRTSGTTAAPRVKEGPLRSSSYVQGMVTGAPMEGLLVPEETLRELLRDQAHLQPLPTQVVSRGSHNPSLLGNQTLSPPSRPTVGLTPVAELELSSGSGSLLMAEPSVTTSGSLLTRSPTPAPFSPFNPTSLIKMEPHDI
Outline: as §1

[6] = biological target: T3, ELK4 (Homo sapiens, UniProt P28324-2 1-405); settings: protein: recombinant; tags: N-terminal GST; dsDNA, one strand shown
T3 sequence: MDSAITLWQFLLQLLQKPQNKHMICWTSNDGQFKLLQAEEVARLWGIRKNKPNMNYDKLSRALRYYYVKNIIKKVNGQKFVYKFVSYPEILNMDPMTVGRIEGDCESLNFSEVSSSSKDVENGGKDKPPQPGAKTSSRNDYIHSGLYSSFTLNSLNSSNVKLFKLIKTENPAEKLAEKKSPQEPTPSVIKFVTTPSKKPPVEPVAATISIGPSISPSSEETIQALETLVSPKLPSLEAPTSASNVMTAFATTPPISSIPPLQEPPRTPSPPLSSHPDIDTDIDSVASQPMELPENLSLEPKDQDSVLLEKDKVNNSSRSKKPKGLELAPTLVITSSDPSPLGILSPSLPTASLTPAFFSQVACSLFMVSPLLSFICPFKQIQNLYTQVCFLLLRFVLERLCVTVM
Outline: as §1

[7] = biological target: T4, ETV2 (Homo sapiens, UniProt O00321 1-342); settings: protein: recombinant; tags: N-terminal GST; dsDNA, one strand shown
T4 sequence: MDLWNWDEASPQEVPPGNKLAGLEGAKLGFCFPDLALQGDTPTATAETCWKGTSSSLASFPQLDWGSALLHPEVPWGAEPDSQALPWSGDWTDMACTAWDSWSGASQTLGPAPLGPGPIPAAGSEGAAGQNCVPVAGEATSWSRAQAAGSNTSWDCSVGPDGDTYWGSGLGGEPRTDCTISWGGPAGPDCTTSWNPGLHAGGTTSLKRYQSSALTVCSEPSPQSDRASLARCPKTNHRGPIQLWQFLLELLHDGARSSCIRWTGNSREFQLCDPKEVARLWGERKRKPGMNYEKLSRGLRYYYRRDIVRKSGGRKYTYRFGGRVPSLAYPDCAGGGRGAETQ
Outline: as §1

[8] = biological target: T5, ELF3 (Homo sapiens, UniProt P78545 1-371); settings: protein: recombinant; tags: N-terminal GST; dsDNA, one strand shown
T5 sequence: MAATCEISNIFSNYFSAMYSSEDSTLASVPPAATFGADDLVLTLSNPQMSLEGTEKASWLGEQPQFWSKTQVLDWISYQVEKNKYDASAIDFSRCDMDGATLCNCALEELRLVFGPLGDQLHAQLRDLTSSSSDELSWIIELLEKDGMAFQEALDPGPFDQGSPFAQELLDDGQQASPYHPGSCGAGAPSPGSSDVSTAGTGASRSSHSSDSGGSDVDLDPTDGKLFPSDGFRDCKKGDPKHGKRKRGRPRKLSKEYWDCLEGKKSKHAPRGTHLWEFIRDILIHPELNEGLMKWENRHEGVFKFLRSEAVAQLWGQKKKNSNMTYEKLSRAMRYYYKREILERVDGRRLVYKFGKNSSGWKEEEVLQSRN
Outline: as §1

[9] = biological target: CRX (Homo sapiens, UniProt O43186 1-299); settings: protein: recombinant; tags: N-terminal GST; dsDNA, one strand shown
CRX, sequence (O43186 whole entry): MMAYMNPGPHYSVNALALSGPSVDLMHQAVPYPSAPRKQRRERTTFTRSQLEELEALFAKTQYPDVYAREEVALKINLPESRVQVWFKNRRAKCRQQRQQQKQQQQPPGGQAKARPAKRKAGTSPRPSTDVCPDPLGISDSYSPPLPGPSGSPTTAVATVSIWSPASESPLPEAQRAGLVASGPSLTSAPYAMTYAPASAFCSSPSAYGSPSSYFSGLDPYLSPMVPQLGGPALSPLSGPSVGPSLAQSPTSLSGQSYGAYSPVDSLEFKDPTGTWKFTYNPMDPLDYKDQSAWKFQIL
Outline: as §1

[10] = biological target: ETV1 (Homo sapiens, UniProt P50549 1-477); settings: protein: recombinant; tags: N-terminal GST; dsDNA, one strand shown
ETV1, sequence (P50549 whole entry): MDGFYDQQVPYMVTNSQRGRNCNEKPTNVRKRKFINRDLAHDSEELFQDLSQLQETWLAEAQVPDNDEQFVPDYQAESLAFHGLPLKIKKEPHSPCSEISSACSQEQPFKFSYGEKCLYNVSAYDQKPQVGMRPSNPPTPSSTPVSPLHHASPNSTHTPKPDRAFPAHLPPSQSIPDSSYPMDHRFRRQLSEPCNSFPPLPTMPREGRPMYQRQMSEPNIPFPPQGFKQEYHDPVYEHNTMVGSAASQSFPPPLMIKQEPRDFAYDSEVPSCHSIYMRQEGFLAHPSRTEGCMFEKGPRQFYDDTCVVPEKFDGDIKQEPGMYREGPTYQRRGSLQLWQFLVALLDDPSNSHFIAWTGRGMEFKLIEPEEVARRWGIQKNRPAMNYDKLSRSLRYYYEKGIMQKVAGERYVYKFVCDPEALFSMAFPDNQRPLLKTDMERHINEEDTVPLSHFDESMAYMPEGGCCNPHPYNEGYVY
Outline: as §1

[11] = biological target: T6, ERF (Homo sapiens, UniProt P50548 1-548); settings: protein: recombinant; tags: N-terminal GST; dsDNA, one strand shown
T6 sequence: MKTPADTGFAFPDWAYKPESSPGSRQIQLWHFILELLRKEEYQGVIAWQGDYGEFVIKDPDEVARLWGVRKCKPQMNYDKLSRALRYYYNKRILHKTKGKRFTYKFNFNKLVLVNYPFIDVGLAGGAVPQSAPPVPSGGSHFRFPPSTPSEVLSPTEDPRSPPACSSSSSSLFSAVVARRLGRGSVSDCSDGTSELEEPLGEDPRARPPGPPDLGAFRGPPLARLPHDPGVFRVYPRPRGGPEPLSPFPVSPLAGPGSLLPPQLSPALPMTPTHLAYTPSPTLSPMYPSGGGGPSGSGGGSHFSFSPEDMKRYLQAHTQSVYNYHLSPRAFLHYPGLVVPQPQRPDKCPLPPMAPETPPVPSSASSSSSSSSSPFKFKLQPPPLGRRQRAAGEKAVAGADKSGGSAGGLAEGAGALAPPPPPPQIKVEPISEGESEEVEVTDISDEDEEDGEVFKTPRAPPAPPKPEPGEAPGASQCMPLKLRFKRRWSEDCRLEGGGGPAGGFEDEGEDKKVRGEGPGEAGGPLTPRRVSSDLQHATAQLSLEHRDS
Outline: as §1

[12] = biological target: T7, ETV3L (Homo sapiens, UniProt Q6ZN32 1-361); settings: protein: recombinant; tags: N-terminal GST; dsDNA, one strand shown
T7 sequence: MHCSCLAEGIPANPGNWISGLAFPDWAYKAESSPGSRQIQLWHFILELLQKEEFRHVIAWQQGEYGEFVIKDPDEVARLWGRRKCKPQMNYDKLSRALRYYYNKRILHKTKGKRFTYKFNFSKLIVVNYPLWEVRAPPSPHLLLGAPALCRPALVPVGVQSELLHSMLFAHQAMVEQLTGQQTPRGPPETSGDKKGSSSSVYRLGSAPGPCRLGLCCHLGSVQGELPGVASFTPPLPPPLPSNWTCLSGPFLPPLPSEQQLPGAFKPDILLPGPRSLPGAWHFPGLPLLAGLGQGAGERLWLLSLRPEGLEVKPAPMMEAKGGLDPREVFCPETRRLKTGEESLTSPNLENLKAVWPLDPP
Outline: as §1

[13] = biological target: T8, ETS2 (Homo sapiens, UniProt P15036 1-469); settings: protein: recombinant; tags: N-terminal GST; dsDNA, one strand shown
T8 sequence: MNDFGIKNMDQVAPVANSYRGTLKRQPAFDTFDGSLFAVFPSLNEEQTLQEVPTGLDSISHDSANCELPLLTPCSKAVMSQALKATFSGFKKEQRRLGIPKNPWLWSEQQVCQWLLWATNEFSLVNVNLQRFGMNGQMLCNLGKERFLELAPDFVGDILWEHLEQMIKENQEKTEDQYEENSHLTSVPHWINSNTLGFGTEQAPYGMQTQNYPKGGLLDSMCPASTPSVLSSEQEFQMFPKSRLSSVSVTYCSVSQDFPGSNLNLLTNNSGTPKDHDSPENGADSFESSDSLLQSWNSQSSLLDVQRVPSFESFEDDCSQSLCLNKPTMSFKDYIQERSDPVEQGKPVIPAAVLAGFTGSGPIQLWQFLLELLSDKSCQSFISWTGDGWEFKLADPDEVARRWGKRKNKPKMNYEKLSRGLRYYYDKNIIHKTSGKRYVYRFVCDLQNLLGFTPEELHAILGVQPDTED
Outline: as §1

[14] = biological target: T9, SPDEF (Homo sapiens, UniProt O95238 1-335); settings: protein: recombinant; tags: N-terminal GST; dsDNA, one strand shown
T9 sequence: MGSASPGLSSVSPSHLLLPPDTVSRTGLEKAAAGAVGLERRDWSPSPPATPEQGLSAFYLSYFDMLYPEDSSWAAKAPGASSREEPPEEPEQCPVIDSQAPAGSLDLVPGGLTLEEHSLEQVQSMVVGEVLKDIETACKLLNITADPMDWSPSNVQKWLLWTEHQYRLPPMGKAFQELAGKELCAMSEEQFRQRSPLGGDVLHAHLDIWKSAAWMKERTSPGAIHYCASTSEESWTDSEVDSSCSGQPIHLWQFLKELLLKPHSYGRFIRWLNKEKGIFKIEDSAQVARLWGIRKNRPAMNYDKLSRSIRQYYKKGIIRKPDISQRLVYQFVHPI
Outline: as §1

[15] = biological target: T10, ETV7 (Homo sapiens, UniProt Q9Y603 1-341); settings: protein: recombinant; tags: N-terminal GST; dsDNA, one strand shown
T10 sequence: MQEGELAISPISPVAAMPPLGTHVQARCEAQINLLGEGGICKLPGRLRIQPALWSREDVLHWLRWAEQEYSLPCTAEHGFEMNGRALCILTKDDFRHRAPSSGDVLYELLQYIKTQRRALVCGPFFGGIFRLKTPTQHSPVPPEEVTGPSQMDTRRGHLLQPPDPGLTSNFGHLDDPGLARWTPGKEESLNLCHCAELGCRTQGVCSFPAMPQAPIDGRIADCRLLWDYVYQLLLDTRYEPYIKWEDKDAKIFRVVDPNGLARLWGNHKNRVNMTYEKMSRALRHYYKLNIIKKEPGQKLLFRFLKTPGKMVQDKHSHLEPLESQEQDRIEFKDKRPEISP
Outline: as §1

[16] = biological target: T11, ELF5 (Homo sapiens, UniProt Q9UKW6-2 1-255); settings: protein: recombinant; tags: N-terminal GST; dsDNA, one strand shown
T11 sequence: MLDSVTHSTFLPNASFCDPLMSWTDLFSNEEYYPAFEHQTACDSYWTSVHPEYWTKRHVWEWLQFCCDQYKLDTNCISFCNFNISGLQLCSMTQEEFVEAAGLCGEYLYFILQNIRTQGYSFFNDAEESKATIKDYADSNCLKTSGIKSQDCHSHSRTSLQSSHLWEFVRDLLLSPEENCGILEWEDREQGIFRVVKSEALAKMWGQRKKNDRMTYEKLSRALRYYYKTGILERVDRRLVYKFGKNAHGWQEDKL
Outline: as §1

[17] = biological target: T12, ETV3 (Homo sapiens, UniProt P41162-2 1-143); settings: protein: recombinant; tags: N-terminal GST; dsDNA, one strand shown
T12 sequence: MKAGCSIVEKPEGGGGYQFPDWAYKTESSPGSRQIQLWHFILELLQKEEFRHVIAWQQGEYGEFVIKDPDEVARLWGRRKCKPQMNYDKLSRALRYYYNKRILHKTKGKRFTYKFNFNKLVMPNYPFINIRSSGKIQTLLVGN
Outline: as §1

[18] = biological target: ETV6 (Homo sapiens, UniProt P41212 1-452); settings: protein: recombinant; tags: N-terminal GST; dsDNA, one strand shown
ETV6, sequence (P41212 whole entry): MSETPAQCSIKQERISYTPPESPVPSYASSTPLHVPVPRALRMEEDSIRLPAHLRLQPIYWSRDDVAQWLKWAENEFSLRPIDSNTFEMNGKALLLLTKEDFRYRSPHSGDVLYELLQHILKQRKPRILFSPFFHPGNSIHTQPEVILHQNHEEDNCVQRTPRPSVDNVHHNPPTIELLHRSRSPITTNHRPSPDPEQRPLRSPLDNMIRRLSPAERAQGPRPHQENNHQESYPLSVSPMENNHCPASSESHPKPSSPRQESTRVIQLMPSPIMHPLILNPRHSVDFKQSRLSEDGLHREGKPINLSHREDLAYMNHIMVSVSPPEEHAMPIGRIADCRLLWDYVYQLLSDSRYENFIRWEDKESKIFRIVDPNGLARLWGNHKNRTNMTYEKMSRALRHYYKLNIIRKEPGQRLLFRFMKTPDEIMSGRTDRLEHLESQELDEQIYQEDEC
Outline: as §1

## AATTCC
[1]
  binding signal: 2.05 fold enrichment (6-mer frequency, TF over GST control)
[2]
  binding signal: 2.1 fold enrichment (6-mer frequency, TF over GST control)
[3]
  binding signal: 2.07 fold enrichment (6-mer frequency, TF over GST control)
[4]
  binding signal: 1.93 fold enrichment (6-mer frequency, TF over GST control)
[5]
  binding signal: 1.92 fold enrichment (6-mer frequency, TF over GST control)
[6]
  binding signal: 1.55 fold enrichment (6-mer frequency, TF over GST control)
[7]
  binding signal: 2.11 fold enrichment (6-mer frequency, TF over GST control)
[8]
  binding signal: 1.7 fold enrichment (6-mer frequency, TF over GST control)
[9]
  binding signal: 2.04 fold enrichment (6-mer frequency, TF over GST control)
[10]
  binding signal: 1.95 fold enrichment (6-mer frequency, TF over GST control)
[11]
  binding signal: 1.65 fold enrichment (6-mer frequency, TF over GST control)
[12]
  binding signal: 1.87 fold enrichment (6-mer frequency, TF over GST control)
[13]
  binding signal: 1.86 fold enrichment (6-mer frequency, TF over GST control)
[14]
  binding signal: 1.98 fold enrichment (6-mer frequency, TF over GST control)
[15]
  binding signal: 1.7 fold enrichment (6-mer frequency, TF over GST control)
[16]
  binding signal: 2.39 fold enrichment (6-mer frequency, TF over GST control)
[17]
  binding signal: 2.09 fold enrichment (6-mer frequency, TF over GST control)
[18]
  binding signal: 1.97 fold enrichment (6-mer frequency, TF over GST control)
